This is an account of results in PubChem BioAssay (EPA / NIEHS).

A short description of assay [1]: ATG_E_Box_CIS: Attagene CIS-FACTORIAL HepG2 Assay for human Enhancer Box (E-box) (AID 2282936). The settings on record: HepG2 E-box cis-reporter transcription, actives raise or lower the signal. In short, it runs like this: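 Measured 24 h post-dosing in HepG2 cells transfected with multiple cis-regulated reporter units, signal being reporter mRNA induction detected by fluorescent RT-PCR with capillary electrophoresis; gain or loss fitted against DMSO.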

Assay [2] in a line: ATG_M_61_CIS: Attagene CIS-FACTORIAL HepG2 Assay for M61 Transcription Factor (Internal Marker) (AID 2282937). To be noted: HepG2 Attagene CIS-FACTORIAL M61 internal marker reporter; actives raise or lower the signal. A digest of the protocol: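 Human liver HepG2, transient MRTU transfection (cis promoter elements), 24 h compound. Total RNA → oligo(dT) RT → PCR → FAM label → HpaI → CE. Internal background marker; bidirectional fitting, DMSO = baseline.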

Assay [3] can be described thus: ATG_EGR_CIS: Attagene CIS-FACTORIAL HepG2 Assay for human Early Growth Response 1 (EGR1) (AID 2282938). To be noted: HepG2 Attagene CIS-FACTORIAL EGR reporter mRNA; actives raise or lower the signal. A digest of the protocol:
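Transient transfection of human HepG2 with multiple cis-regulated reporter units, chemical exposure 24 h, total RNA isolated. Reverse transcription, PCR, fluorescent labelling and capillary electrophoresis quantify reporter transcripts; activity fitted bidirectionally against DMSO.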

The nature of assay [4]: ATG_M_19_CIS: Attagene CIS-FACTORIAL HepG2 Assay for M19 Transcription Factor (Internal Marker) (AID 2282939). The settings on record: HepG2 Attagene CIS-FACTORIAL M19 internal marker reporter; actives raise or lower the signal. In short, it runs like this: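 Chemical-treated HepG2 (24 h) with MRTU constructs; reporter transcripts detected by fluorescent RT-PCR fragment analysis on capillary electrophoresis. Internal background marker, DMSO as baseline.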

The nature of assay [5]: ATG_Ets_CIS: Attagene CIS-FACTORIAL HepG2 Assay for human Erythroblast Transformation Specific (ETS) (AID 2282941). To be noted: HepG2 ETS cis-reporter transcription, actives raise or lower the signal. A digest of the protocol:
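Bidirectional fit versus DMSO of reporter mRNA signal, detected by RT-PCR and capillary electrophoresis in HepG2 cells transiently transfected with cis-element reporters and dosed 24 h.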

Assay [6] deals with Hepatocyte nuclear factor 3-beta (Homo sapiens) (UniProt Q9Y261). As to the kind of experiment: ATG_FoxA2_CIS: Attagene CIS-FACTORIAL HepG2 Assay for human Forkhead box A2 (FOXA2) (AID 2282942). The settings on record: HepG2 cis-reporter transcription factor activity, 24 h; actives raise or lower the signal. A digest of the protocol: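 Transient MRTU transfection of HepG2 liver cells; 24 h treatment; total RNA → oligo(dT) RT → PCR → FAM primer extension → HpaI cut → CE. Bidirectional fit vs DMSO.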

Assay [7] is described as follows: ATG_FoxO_CIS: Attagene CIS-FACTORIAL HepG2 Assay for human Forkhead box O (FoxO) (AID 2282943). To be noted: HepG2 Attagene cis-reporter, FoxO element, mRNA; actives raise or lower the signal. In short, it runs like this: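 Values reflect reporter mRNA induction or loss in HepG2 cells 24 h post-dosing, fitted bidirectionally with DMSO as negative control and baseline. Detection used RT-PCR and fluorescence capillary electrophoresis.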

Assay [8] in a line: ATG_GATA_CIS: Attagene CIS-FACTORIAL HepG2 Assay for human GATA Binding Protein (AID 2282944). To be noted: HepG2 GATA cis-element reporter, Attagene multiplex mRNA; actives raise or lower the signal. A digest of the protocol:
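Transfected cis-reporter HepG2 cells were treated with chemicals for 24 hours. Total RNA was then converted to cDNA, amplified with reporter-specific primers and analysed by fluorescent capillary electrophoresis, using DMSO-treated wells as baseline.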

The target in assay [9] is Bile acid receptor (Homo sapiens) (UniProt Q96RI1). Put plainly: ATG_IR1_CIS: Attagene CIS-FACTORIAL HepG2 Assay for human Nuclear Receptor Subfamily 1 Group H Member 4 (NR1H4), IR1 submotif (AID 2282946). The settings on record: IR1 reporter transcription, actives raise or lower the signal. A digest of the protocol: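 Readout: reporter transcript levels by RT-PCR with fluorescent capillary electrophoresis, from HepG2 cells transiently transfected with multiplexed cis-regulated reporters and dosed 24 h. Gain- or loss-of-signal fitted versus DMSO negative control.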

The nature of assay [10]: ATG_GLI_CIS: Attagene CIS-FACTORIAL HepG2 Assay for human Zinc Finger Protein GLI1 (AID 2282945). The settings on record: HepG2, Attagene cis-factorial reporter mRNA, GLI element; actives raise or lower the signal. A digest of the protocol:
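HepG2 cells transiently transfected with cis-promoter multiplexed reporter units report endogenous transcription factor activity. After 24 h chemical exposure, reporter mRNA was quantified by RT-PCR, 6-FAM labelling, HpaI digestion and capillary electrophoresis, with bidirectional fitting against DMSO.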

Activity calls are given as the source filed them. The calls were made as follows: active = hit-call score of the fitted dose curve at least 0.9, where 1 is the maximum; inactive = score below 0.9.

Sequence of Hepatocyte nuclear factor 3-beta (Homo sapiens) (Q9Y261 whole entry, looked up): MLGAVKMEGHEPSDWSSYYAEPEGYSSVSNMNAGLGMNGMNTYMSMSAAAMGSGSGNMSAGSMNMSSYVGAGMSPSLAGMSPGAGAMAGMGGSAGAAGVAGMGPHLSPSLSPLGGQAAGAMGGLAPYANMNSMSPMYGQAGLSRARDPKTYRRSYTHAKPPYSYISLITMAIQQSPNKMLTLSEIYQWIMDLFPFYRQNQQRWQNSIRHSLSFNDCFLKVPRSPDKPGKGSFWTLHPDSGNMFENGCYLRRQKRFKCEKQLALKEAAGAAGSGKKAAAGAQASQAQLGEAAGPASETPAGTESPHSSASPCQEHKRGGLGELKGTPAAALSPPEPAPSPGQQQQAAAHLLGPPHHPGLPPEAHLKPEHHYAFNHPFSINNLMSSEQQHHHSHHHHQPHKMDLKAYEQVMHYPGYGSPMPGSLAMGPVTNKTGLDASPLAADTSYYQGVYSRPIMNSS
Sequence of Bile acid receptor (Homo sapiens) (Q96RI1 whole entry, looked up): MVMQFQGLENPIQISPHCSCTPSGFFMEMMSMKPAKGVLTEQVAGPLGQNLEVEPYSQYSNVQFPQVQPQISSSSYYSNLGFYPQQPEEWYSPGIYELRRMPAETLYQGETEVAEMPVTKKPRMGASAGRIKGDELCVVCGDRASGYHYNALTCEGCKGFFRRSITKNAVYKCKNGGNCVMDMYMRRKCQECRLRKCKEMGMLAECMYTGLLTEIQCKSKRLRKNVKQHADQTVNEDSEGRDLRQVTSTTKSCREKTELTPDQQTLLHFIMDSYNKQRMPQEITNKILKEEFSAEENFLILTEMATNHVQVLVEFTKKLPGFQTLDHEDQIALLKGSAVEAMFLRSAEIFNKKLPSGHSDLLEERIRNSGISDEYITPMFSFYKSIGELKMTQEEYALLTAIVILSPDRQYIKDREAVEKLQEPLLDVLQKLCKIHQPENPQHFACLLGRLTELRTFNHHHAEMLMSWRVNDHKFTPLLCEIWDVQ

In the case of `CCOP(=S)(OCC)Oc1cc(C)nc(C(C)C)n1`, the outcome in assay [1], in [2], in assay [3], in assay [4], in [5] and in [6] was inactive. In addition, the outcome in [7] and in assay [8] was inactive.
For `CCc1cccc(C)c1N(C(=O)CCl)C(C)COC` (stereo not given), the outcome in assay [2], in [3], in assay [4], in assay [5], in assay [6] and in assay [7] was inactive. Besides, the result in [8] was inactive.
On to `C=C(C)[C@H]1Cc2c(ccc3c2O[C@@H]2COc4cc(OC)c(OC)cc4[C@@H]2C3=O)O1`, for which the compound was called inactive in assay [2], in assay [3], in [4], in assay [5], in assay [6] and in [9]. Further, in [8], the AC50 was 1.21 µM (active).
On to `CC(C)N(C(=O)SCC(Cl)=C(Cl)Cl)C(C)C`, for which the outcome in [2], in assay [3], in assay [4], in assay [5], in assay [6] and in [7] was inactive. For the same compound, in [8], the compound was called inactive. Also, in [9], the AC50 was 19.9 µM (active).
In the case of `CCOP(=S)(OCC)SCCSCC`, the result in assay [2], in assay [3], in [4], in [5], in assay [6] and in assay [7] was inactive. Also, the compound was classed as inactive in [8].
For the compound `O=c1ccc(=O)[nH][nH]1`, the outcome in assay [2], in assay [3], in [4], in assay [5], in [6] and in assay [8] was inactive. Besides, the call in assay [10] and in assay [9] was inactive.
Consider `CCOC(=O)CC(SP(=O)(OC)OC)C(=O)OCC` (stereo not given), for which the compound was classed as inactive in assay [2], in assay [3], in [4], in assay [5], in [6] and in assay [7]. Moreover, the result in assay [8], in [10] and in assay [9] was inactive.
Turning to `CCNc1nc(Cl)nc(NC(C)(C)C#N)n1`, the result in assay [2], in assay [3], in assay [4], in [5], in assay [6] and in assay [7] was inactive. Further, the compound was called inactive in assay [8] and in [10].
Consider `Cc1ccn2nc(S(=O)(=O)Nc3c(F)cccc3F)nc2n1`, for which the compound was called inactive in assay [2], in assay [3], in assay [4], in assay [5], in assay [6] and in assay [7]. Further, the outcome in [8] and in assay [9] was inactive.
Turning to `Cc1cc(C2CC2)nc(Nc2ccccc2)n1`, the compound was called inactive in assay [2], in assay [4], in assay [5], in assay [8] and in assay [9]. Besides, the AC50 in assay [3] is 50 µM (active); in assay [6] it was 33 µM (active); in assay [7], 50 µM (active).
`CC(C)=CC1C(C(=O)OCN2C(=O)C3=C(CCCC3)C2=O)C1(C)C` (stereo not given): the result in assay [2], in [4], in assay [5], in assay [6], in [7] and in assay [8] was inactive. The outcome in assay [10] was inactive. For the same compound, the AC50 in [3] is 62.1 µM (active).
Take `CSc1nnc(C(C)(C)C)c(=O)n1N`: the compound was called inactive in assay [2], in assay [3], in assay [4], in assay [5], in [6] and in assay [7]. Further, the result in [8], in assay [10] and in [9] was inactive.
Take `Nc1nc(N)nc(NC2CC2)n1`: the compound was called inactive in assay [2], in assay [3], in assay [4], in [5], in assay [6] and in assay [8]. Further, the compound was classed as inactive in [10] and in [9].
With `CCCCSP(=O)(SCCCC)SCCCC`, the call in [2], in [3], in assay [4], in [5], in assay [6] and in assay [7] was inactive. Besides, the call in assay [9] was inactive. In [8], the AC50 was 81.2 µM (active).
As for `CCOP(=S)(OCC)OC(Cl)C(Cl)(Cl)Cl` (stereo not given), the result in [2], in assay [3], in assay [4], in assay [5], in assay [6] and in assay [7] was inactive. In addition, the compound was classed as inactive in assay [8].
Take `CC1=NNC(=O)N(/N=C/c2cccnc2)C1`: the result in assay [2], in assay [3], in [4], in assay [5], in [6] and in assay [7] was inactive. The compound was called inactive in [8].
Turning to `CCc1cnc(C2=NC(C)(C(C)C)C(=O)N2)c(C(=O)O)c1` (stereo not given), the compound was called inactive in [2], in [3], in assay [4], in [5], in assay [6] and in assay [8]. For the same compound, in assay [10], the compound was called inactive.
On to `CCCOCC(=Nc1ccc(Cl)cc1C(F)(F)F)n1ccnc1`, for which the call in [2], in assay [3], in assay [4], in assay [5], in [6] and in assay [8] was inactive. Further, the result in [10] and in [9] was inactive.

In general, AC50 refers to the midpoint of the concentration-response curve, whichever way the signal moves.
